Screens (PubChem)
In the library only some 7.3% were active in any assay of this set; here they are far more common.
ELG1 genotox: inducers of genotoxicity in HEK293T ELG1-luciferase cells | HEK293T ELG1-luciferase reporter, luminescence, 16 h | Potency, µM (highest dose often 46 µM), for the others: top-dose activity change, positive = activation, most hits filed as activators | 330,000 tested, 1.3% active | AID 504466; also: % of control where 0% means no effect; nearly all actives have a fitted effect of over 60% in size
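Screening used a luciferase reporter fused to human ELG1 in HEK293T cells. Luminescence was read on a CCD plate imager after 16 hr exposure and 30 min ONE-Glo incubation.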
KinaseGlo FLuc: counter-screen: inhibitors of Kinase-Glo firefly luciferase. Q27757. Kinase-Glo luciferase, ATP luminescence, 8 min. Potency, µM (series often up to 38.3 µM), inactives show at the highest dose activity change, negative = inhibition, usual class: inhibitors. 200,000 tested, 0.28% active. AID 1379; also: % is scaled to controls: 0 for no effect and ±100 for the full control effect; nearly all actives have a fitted effect of over 60% in size
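Compound is pinned into ATP-containing buffer (10 uM ATP, imidazole pH 7.2, 7 mM MgCl2). Kinase-Glo luciferase reagent is then added. Light output is recorded following an 8-min room-temperature incubation.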
NPC1 promoter act: activates the NPC1 promoter | AID 485313 | 320,000 tested, 2.4% active | Huh7 NPC1 promoter luciferase reporter, 24 h | Potency, µM (series often up to 9.22 µM), for the others: at the highest dose activation, actives largely listed as activators; also: % of control where 0% means no effect; nearly all actives have a fitted effect of over 60% in size
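Stable NPC1-promoter luciferase Huh7 line; cpd (DMSO) 24 h, 37 °C, 5% CO2; Amplite luciferase reagent 10 min RT; luminescence readout. qHTS format.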
SMN2 splice enh: enhancers of SMN2 splice variant expression; HEK293 SMN2-luciferase splicing reporter, luminescence, 30-36 h; AID 1458; 210,000 tested, 2.8% active; Potency, µM (doses to about 46.1 µM), without a hit: at the highest dose activity change, positive = activation, hits mostly activators; also: % of control where 0% means no effect; nearly all actives have a fitted effect of over 55% in size
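HEK293 cells carry an SMN2 minigene-luciferase reporter in which exon 7 inclusion puts luciferase in frame. Cells were seeded at 2000 cells/well, attached for 10-12 hours, then exposed to compounds for 30-36 hours at 37C before ONE-Glo luminescence.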
Rab9 prom act: activators of Rab9 promoter; Potency, µM (doses to about 9.22 µM), without a hit: at the top dose activation, negative = inhibition, usual class: activators; AID 485297; Huh7 Rab9 promoter-luciferase reporter, luminescence, 24 h; 320,000 tested, 2.8% active; also: % of control where 0% means no effect; nearly all actives have a fitted effect of over 60% in size
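Using Huh7 cells stably transfected with Rab9 promoter–luciferase, compounds were incubated 24 h at 37 °C, 5% CO2; luciferase luminescence was read 10 min after reagent addition.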
FLuc modulator: counter-screen for miR-21 project: firefly luciferase inhibitors or activators; AID 588342; 360,000 tested, 6.9% active; Potency, µM (titrated, usually from 57.5 µM), for the others: at the highest dose activity change, negative = inhibition, actives largely listed as inhibitors; purified FLuc, Km substrates, luminescence inhibition;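 also: plate controls were vehicle for no effect and reference inhibitor for full effect; nearly all actives have a fitted effect of over 55% in size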
Target sequence (P08659 whole entry, looked up): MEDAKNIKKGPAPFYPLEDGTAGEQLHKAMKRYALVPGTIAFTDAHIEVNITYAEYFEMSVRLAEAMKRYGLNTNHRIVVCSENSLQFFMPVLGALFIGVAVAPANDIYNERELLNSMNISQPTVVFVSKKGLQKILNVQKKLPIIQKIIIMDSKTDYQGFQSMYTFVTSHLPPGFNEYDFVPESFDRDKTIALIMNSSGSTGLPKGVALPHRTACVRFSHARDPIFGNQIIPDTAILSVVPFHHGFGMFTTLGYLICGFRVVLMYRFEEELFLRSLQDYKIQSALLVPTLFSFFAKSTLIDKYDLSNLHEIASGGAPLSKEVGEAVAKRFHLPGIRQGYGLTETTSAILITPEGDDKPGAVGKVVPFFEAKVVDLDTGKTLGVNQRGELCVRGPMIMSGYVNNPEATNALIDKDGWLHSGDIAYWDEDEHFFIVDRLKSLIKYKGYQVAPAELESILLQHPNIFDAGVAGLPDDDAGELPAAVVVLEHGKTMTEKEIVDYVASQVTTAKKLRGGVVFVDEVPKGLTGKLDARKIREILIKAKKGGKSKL
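Biochemical qHTS of compounds, final roughly 60 µM downward over six points, against 10 nM purified firefly luciferase using Km concentrations of substrates (10 uM D-luciferin, 10 uM ATP) in Tris acetate pH 7.5 buffer; luminescence output.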
* hit, by the source's call; ? = inconclusive; . = not tested or not shown; [ ] = remark or other dose. Calls follow the shape of the dose curve; as a rule, active = well fitted curve in the direction sought with a large enough effect; inconclusive = small, poorly fitted or top-dose-only effect, or another doubt; inactive = no such curve, though single readings can be large; an effect the other way counts as inactive or inconclusive. Potency is read from the fitted curve at half-maximal effect.

SMILES	ELG1 genotox	KinaseGlo FLuc	NPC1 promoter act	SMN2 splice enh	Rab9 prom act	FLuc modulator
O=C1c2ccccc2C(=O)N1CCOc1ccccc1Cl	0.2%	.	-1.7%	.	-1.1%	-0.6%
COc1ccc(OCc2cc(C(=O)N3CCCCCC3)no2)c(Cl)c1	?	.	?	.	?	19µM*
CCCNc1c(F)c(F)c2c(C)c3ccccc3nc2c1F	?	0.1%	?	12.6%	?	6.01µM*
Cc1nn(-c2ccccc2)c2c1N(CC(=O)NCc1ccc(N(C)C)cc1)C(=O)CS2	.	.	.	.	.	-9.4%
CCCNS(=O)(=O)c1cc(-c2nnc3c4ccccc4c(C)nn23)ccc1OC	.	.	.	-21.9%	.	1.8%
COC(=O)c1ccc(NC(=S)NC(=O)C2CCC2)cc1	17.3%	.	1.7%	.	1.6%	?
Cc1ccc(C)c(NC(=O)C2CC3CCC2C3)c1 (configuration not stated)	5.0%	.	11.8%	.	10.3%	?
O=C1NC(=O)/C(=C\c2ccc(OCc3cccc(C(=O)O)c3)c(Cl)c2)N1	-3.4%	-0.4%	?	11.2µM*	2.24µM*	0.601µM*
COc1ccccc1NC(=O)NC1CCCCCCC1	-3.3%	.	-1.8%	.	1.7%	13.5µM*
COC(=O)c1ccc2[nH]c(C(C)(C)O)c(C)c2c1	?	.	?	.	?	19µM*
CN=c1scc(-c2ccccc2F)n1/N=C/c1ccc(O)c(O)c1O	8.5%	11.2µM*	?	0.631µM*	?	0.757µM*
CCOc1ccc(OCCSc2nc3ccccc3o2)cc1	9.6%	-5.0%	6.9%	4.4%	-1.6%	-18.0%
O=C(Nc1cccc(Br)c1)N1CCC(CN2CCCCCC2)CC1	.	.	.	.	.	-6.0%
Cc1c(-c2ccccc2)[nH]n2c(=O)c3c(nc12)CCCC3	?	-4.5%	?	11.2µM*	?	15.1µM*
COc1cccc(NC(=O)C(=O)c2cn(CC(=O)N3CCCC3)c3ccccc23)c1	-4.4%	.	14.6%	.	18.4%	5.36µM*
CC1CCN(CC2CCN(C(=O)Nc3ccc(Br)cc3F)CC2)CC1	.	.	.	.	.	-7.3%
C=CC1=C2C=C(C3CC3)N(Cc3ccco3)C=C2C(=O)C(C)(OC(=O)c2ccco2)C1=O (configuration not stated)	.	-2.2%[7.66 µM]	.	0.4%[9.22 µM]	.	.
O=C(CN1C(=O)NC2(CCCCC2)C1=O)Nc1ccc2c(c1)OCCCO2	?	.	3.16µM*	.	3.16µM*	12µM*
COc1cc(NC(=O)c2ccccc2-n2cnnn2)cc(OC)c1	0.1%	.	-1.7%	.	-3.4%	-1.9%
O=C(/C=C/c1ccc(F)cc1)OCC(=O)c1ccc[nH]1	6.3%	.	10.3%	.	15.5%	?
O=C(O)c1ccc(/C=C/c2nc3sc4c(c3c(=O)[nH]2)CCC4)cc1	3.2%	-2.4%	5.1%	-13.3%	12.9%	19µM*
CC(=O)c1ccc(N2Cc3ccccc3C2=NC(=O)c2cccs2)cc1	?	-4.2%	?	14.1µM*	?	?
CC(NC(=O)/C(C#N)=C/c1cccs1)c1ccccc1 (configuration not stated)	-1.5%	3.8%	-1.8%	-0.6%	-2.7%	-5.6%
Cc1cc(C)cc(Oc2ccc(N)cc2)c1	21.9%	1.0%	1.1%	12.6µM*	-1.2%	-8.2%
Cc1ccc(C)c(N2CCN(C(=O)CN3CCSc4ccc(S(=O)(=O)N(C)C)cc43)CC2)c1	.	.	.	.	.	7.1%
SMILES	ELG1 genotox	KinaseGlo FLuc	NPC1 promoter act	SMN2 splice enh	Rab9 prom act	FLuc modulator
c1ccc(-n2nnc(-c3cccnc3)n2)cc1	?	.	3.98µM*	.	2.82µM*	13.5µM*
Cc1cc(C)c(C(=O)COC(=O)Cn2c(C)csc2=O)cc1C	10.6%	.	5.5%	.	-0.8%	16.9µM*
Cc1cc(NS(=O)(=O)c2ccc(NC(=O)c3ccc([N+](=O)[O-])s3)cc2)nc(C)n1	-3.9%	.	.	.	.	.
O=C(O)c1cccc(-c2nnn(Cc3ccccc3Cl)n2)c1	?	0.2%	0.447µM*	1.58µM*	0.398µM*	3.01µM*
CCOCCc1nnc(NC(=O)c2cc(OC)c(OC)c(OC)c2)s1	2.9%	0.5%	-1.3%	15.8µM*	1.8%	0.5%
Cc1ccc(OCC(=O)N/N=C/c2cn(C)c3ccccc23)cc1	3.5%	.	2.8%	.	10.7%	10.7µM*
Cc1ccccc1C(=O)Nc1cccc(-c2ccc3nncn3n2)c1	0.1%	1.0%	-2.5%	9.2%	15.4%	-15.2%
CCOc1ccc(C(=O)Nc2ccc3nc(SCC(=O)N4CCOCC4)sc3c2)cc1	.	.	.	.	.	-17.9%
CCOc1ccc(CCNC(=O)Cn2ccc3cc(S(=O)(=O)N4CCCCCC4)ccc32)cc1	.	.	.	.	.	-11.7%
CC(=O)Oc1ccccc1-c1nc(/C=C/c2ccccc2)no1	9.2µM*	.	2.82µM*	.	?	10.7µM*
COc1ccc(C(=O)Nc2ccc(-c3cn4ccsc4n3)cc2)cc1S(=O)(=O)N1CCOCC1	-14.8%	2.1%	-2.7%	-1.5%	7.7%	-21.3%
COc1cc(NC(=O)C2=CC(c3ccc(F)cc3)=NS(=O)(=O)N2C)cc(OC)c1OC	.	.	.	.	.	1.35µM*
N#C/C(=N\O)c1nc(-c2ccccc2)cs1	0.0%	-0.4%	1.3%	-8.7%	1.4%	-10.5%
COc1ccc(CCNC(=O)Cn2nnc(-c3ccc(OC)c(OC)c3)n2)cc1OC	-3.4%	1.8%	-2.5%	-8.1%	-2.9%	-5.7%
Cc1ccc(-c2csc(C(C#N)=C3CCCC3)n2)cc1	?	-3.6%	3.16µM*	17.8µM*	4.47µM*	2.69µM*
c1ccc(CNc2ccc3ccccc3n2)nc1	?	?	2.24µM*	?	?	4.78µM*
Clc1ncccc1-c1nnn(-c2ccccc2)n1	6.51µM*	.	1.12µM*	.	1.41µM*	2.39µM*
COc1ccc(NC(=O)NCCN2C(=O)C3C4C=CC(C4)C3C2=O)cc1 (configuration not stated)	?	3.6%	?	11.2µM*	?	?
COc1ccc(N2CC3=C(C2=O)C(c2ccc(Br)cc2)NC(=O)N3C)cc1 (configuration not stated)	.	.	.	15.2%	.	-1.5%
COc1ccccc1CNC(=O)CC(c1ccc(C)cc1)N1Cc2ccccc2C1=O (configuration not stated)	.	.	.	.	.	-3.0%
CC1Cn2c(C(=O)NCc3cccc(Br)c3)cc3cccc(c32)S1 (configuration not stated)	.	.	.	.	.	6.3%
CN(C)c1ccc(/C(=N\O)c2ccccc2)cc1	23.0%	-4.8%	27.3%	21.5%	13.9%	?
O=C(Nc1ccsn1)c1ccc(Cl)cc1Cl	?	.	3.16µM*	.	?	?
